PubChem BioAssay AID2685 (National Center for Advancing Translational Sciences (NCATS), 2010)
The whole screen tested about 320,000 compounds, of which about 2,100 (0.66%) were called active. Another 53% or so got no clear call; they are omitted. The sample holds actives, similar compounds and a random draw of the others, so the mix is not that of the screen. Calls follow the shape of the dose curve; as a rule, active = well fitted inhibition curve with a large enough effect in the signal ratio, with a control signal flat (not every such curve was filed as active); inconclusive = small, poorly fitted or top-dose-only effect, or effect the other way, or a change in a side signal; inactive = flat fitted curve, though single readings scatter; the % refers to the signal ratio.

Assay: qHTS Assay for Lipid Storage Modulators in Drosophila S3 Cells;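 as to cell number change: cells counted by Cell Tracker Red CMTPX staining in the red channel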; as to lipid storage change, negative = inhibition: % is scaled to controls: 0 for no effect and ±100 for the full control effect
Conditions: BODIPY lipid droplet fluorescence, 18-24 h, cells fed with added oleic acid; cell number change: measured here: cell count max response; series mostly up to 46.1 µM; lipid storage change, negative = inhibition: at the top concentration
In short: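 Laser-scanning cytometry quantifies lipid droplet accumulation (500–530 nm total intensity; droplet/cell object ratio) in oleic acid-fed (400 uM added) Drosophila S3 cells treated with a concentration series. 20 uM Triacsin C defined 100% inhibition.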
Potency is read from the fitted curve at half-maximal effect.

SMILES	lipid storage change, negative = inhibition	cell number change	outcome	Potency
N#Cc1c(C(F)(F)F)cc(-c2ccc(F)cc2)nc1SCC(=O)O	17% (inactive)	0.873%		
O=[N+]([O-])c1cccc(/C=N/NS(=O)(=O)c2ccccc2)c1		-12.3%	inactive	
COc1ccc(/C=C2/C(=N)N3C(=NC2=O)Sc2cc(S(C)(=O)=O)ccc23)cc1OC	-5.29% (inactive)	20.5%		
CCCCCCCCCCCCOC(=O)C[N+](C)(C)C	-4.89% (inactive)	-12.3%		
N#Cc1cccc(NC(=O)COc2ccc(-n3ccnc3)cc2)c1	14.6% (inactive)	-13.2%		
COc1cn(-c2ccccc2)nc1C(=O)Nc1ccccc1		5.86%		0.92 µM (active)
OC(COc1ccc(C2C=CCC2)cc1)CN1CCCCC1 (centres undefined)		1.19%		0.731 µM (active)
NC(=O)c1ccc(NC(=O)COC(=O)/C=C/c2ccc3c(c2)OCO3)cc1	-1.6% (inactive)	9.72%		
CCN(CC)S(=O)(=O)c1ccc(NN=C2CCN(C(C)C)CC2)c([N+](=O)[O-])c1	-5.99% (inactive)	1.2%		
COC(=O)c1ccc(COc2cc([N+](=O)[O-])cc3cccnc23)o1		5.31%	inactive	
CCCCNC(=O)/C(C#N)=C/c1cccnc1				20.6 µM (active)
CC(C)(C)OC(=O)[C@H](NC(=O)OCc1ccccc1)c1ccccc1		-4.27%	inactive	
CCOc1ccc(S(=O)(=O)N2CCC(C(=O)NCc3ccncc3)CC2)cc1Cl	29.2% (inactive)	-18.4%		
C(=N\N1CCN(Cc2ccccc2)CC1)/c1cccnc1	10.3% (inactive)	3.04%		
O=C(NCC(c1ccco1)N1CCOCC1)c1ccc(F)c(F)c1 (centres undefined)	6.58% (inactive)	3.3%		
COc1ccc(C(NC(=O)CNC(C)=O)C(=O)Nc2ccc3c(c2)OCCO3)cc1 (centres undefined)		8.96%	inactive	
CC(=O)Oc1ccccc1N(C(C)=O)S(=O)(=O)c1ccc(C)cc1	6.21% (inactive)	-8.62%		
CN1CCN(NC(=O)Nc2ccc(Br)cc2)CC1	2.95% (inactive)			
CN1CCN(S(=O)(=O)c2cccc(C(=O)Nc3ccccc3N3CCCC3)c2)CC1	-27.5% (inactive)	9.72%		
COc1ccc(/C=C2\N=C(c3ccccc3)N(c3ccc(C(=O)O)cc3)C2=O)cc1OC			inactive	
CCOC(=O)C1CCCN(C(=O)C2CCN(c3nnc(-n4cccc4)s3)CC2)C1 (centres undefined)		-17.4%		16.4 µM (active)
CN(C)S(=O)(=O)c1ccc(C(=O)NCCSc2ccc(Br)cc2)cc1	19% (inactive)	20%		
CCOc1ccccc1N(CC(=O)OC)S(=O)(=O)c1ccccc1	20.8% (inactive)	1.61%		

SMILES	lipid storage change, negative = inhibition	cell number change	outcome	Potency
CCC(=O)Nc1nn(C)c2nc3c(C)cccc3cc12	1.08% (inactive)	-9.14%		
CCOC(=O)c1sc2nc(C)nc(SCC(=O)N(CC)C3CCS(=O)(=O)C3)c2c1C (centres undefined)	1.68% (inactive)	-1.32%		
Cc1noc(C)c1COC(=O)c1cc(S(=O)(=O)N2CCOCC2)ccc1F	16% (inactive)	4.32%		
CCc1ccc(C(C(=O)NCc2ccc(F)cc2)N(C(=O)c2csnn2)C2CC2)cc1 (centres undefined)		-0.952%	inactive	
COc1ccc(CCNC(=O)CCCOc2cccc(C)c2C)cc1OC		-23.6%		6.51 µM (active)
CC(=O)Nc1ccc(S(=O)(=O)NCC(=O)OCC(=O)N2CCCc3ccccc32)cc1	17.9% (inactive)	-6.74%		
COc1cc(OC)c(/C=N/NC(=O)Cn2nc([N+](=O)[O-])cc2C)c(OC)c1			inactive	
O=C(Nc1cccc([N+](=O)[O-])c1)c1ccccc1	6.01% (inactive)	-11.6%		
CC1(C(=O)NC2CCCCCCC2)CCC(=O)N1Cc1ccco1 (centres undefined)	-0.266% (inactive)	2.23%		
CC(=O)Nc1ccc(NC(=O)COC(=O)/C=C/c2ccc3c(c2)OCO3)cc1		-1.06%		5.17 µM (active)
CCc1nc2oc3ccccc3c(=O)c2c(=O)n1CCOC	-1.96% [at 9.22 µM] (inactive)	14.4%		
COc1ccc(OC)c(NC(=O)CCCC(=O)NC2CCCCC2)c1		-7.97%		7.31 µM (active)
O=C(Nc1ccc(OC(F)F)cc1)c1ccccn1	7.36% (inactive)	7.91%		
COc1ccccc1C(=O)NCCn1cc(SCC(=O)NCC2CCCO2)c2ccccc21 (centres undefined)		-16.8%		18.4 µM (active)
COc1ccc(CC(=O)Nc2c3c(nn2C(C)(C)C)CS(=O)(=O)C3)cc1OC	-9.19% (inactive)	17%		
CCOC(=O)c1sc(NC(=O)CSc2n[nH]c(-c3ccccc3)n2)c(C#N)c1C			inactive	
N#Cc1ccccc1COC(=O)c1cc(=O)c2ccccc2o1	-3.23% (inactive)	7.26%		
CN(C)CCCNc1ccc(-c2cc(Nc3cccc(Cl)c3)ncn2)cn1	8.12% (inactive)	7.36%		
O=C(CSc1nnnn1C1CCCC1)NCc1ccc2c(c1)OCO2			inactive	
Cc1cc(C)cc(OCCNC(=O)c2ccc(Br)cc2)c1		5.31%	inactive	
O=C1NCC(COCc2ccco2)O1 (centres undefined)		0.961%		16.4 µM (active)
N#Cc1c(NC(=O)c2ccc(Cn3cc(Br)cn3)o2)sc2c1CCCCC2	-16.2% (inactive)	0.806%		
